DAX1 inh-1 – DAX1 (NR0B1) inhibitors on StAR promoter, primary screen, cell-based, luminescence, SF-1 (NR5A1), full-length DAX-1 | HEK293T StAR-luciferase reporter, SF-1/DAX-1 repression relief | inhibition, % at 6.8 µM | 370,000 compounds, 1.1% hits;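 active = inhibition above the mean over all tested compounds plus 3 SD, cut at about 3.6% in these data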;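 note: 0% = DAX-1 cells with DMSO and 100% = cells lacking DAX-1 with DMSO; higher inhibition means more luminescence from relief of DAX-1 repression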
hcDAF-12 act – H. contortus DAF-12 nuclear receptor activators, primary screen, cell-based, luminescence, HEK293, lit1-tk-luc reporter; HEK293 hcDAF-12 lit1-tk-luc reporter; 0% DMSO, 100% Δ7-dafachronic acid; activation, % at 6.8 µM; 370,000 compounds, 1.4% hits; AID 652067, 2013;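 active = activation above the mean of all tested compounds plus 3 SD, cut at about 5.5% in these data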;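 note: 100% = response to 3 µM Δ7-dafachronic acid high control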
ssDAF12 agonist – S. stercoralis DAF-12 nuclear receptor activators, primary screen, cell-based, luminescence, HEK293, GRIP1 co-expression, lit1-tk-luc; activation, % at 6.8 µM; AID 652126, 2013; 370,000 compounds, 1% hits; HEK293 ssDAF-12/GRIP1 lit1-tk-luc reporter; % of 3 µM dafachronic acid response;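 active = activation above the mean over all tested compounds plus 3 SD, cut at about 0.9% in these data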;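 note: 0% = DMSO-only wells and 100% = 3 µM delta7-dafachronic acid wells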
hgDAF-12 ag – H. glycines DAF-12 receptor agonists, primary screen, cell-based, luminescence, HEK293, GAL4 fusion, UAS-luciferase; HEK293 GAL4-hgDAF12 UAS-luciferase reporter, agonist luminescence; normalized to butyrate control; AID 687014, 2013; 370,000 compounds, 1.8% hits; activation, % at 6.8 µM;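 active = activation above a cutoff set at the mean of all screened compounds plus 3 SD, cut at about 10% in these data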;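 note: 0% = DMSO wells and 100% = sodium butyrate wells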
DAX1 inh-2 – DAX1 (NR0B1) inhibitors, primary screen, cell-based, HEK293, Gal4-DAX1, luciferase luminescence; Nuclear receptor subfamily 0 group B member 1 (Homo sapiens), P51843; HEK293 Gal4-DAX1 luciferase reporter; inhibition, % at 6.75 µM; 340,000 compounds, 0.99% hits; AID 504766, 2011;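 active = inhibition above the mean over all tested compounds plus 3 SD, cut at about 4.2% in these data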;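 note: 0% = DAX1-transfected cells with DMSO and 100% = empty-vector control cells with DMSO; inhibition shows as a rise in luminescence from relieved DAX1 repression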
Target sequence (P51843 207-470 limits assumed): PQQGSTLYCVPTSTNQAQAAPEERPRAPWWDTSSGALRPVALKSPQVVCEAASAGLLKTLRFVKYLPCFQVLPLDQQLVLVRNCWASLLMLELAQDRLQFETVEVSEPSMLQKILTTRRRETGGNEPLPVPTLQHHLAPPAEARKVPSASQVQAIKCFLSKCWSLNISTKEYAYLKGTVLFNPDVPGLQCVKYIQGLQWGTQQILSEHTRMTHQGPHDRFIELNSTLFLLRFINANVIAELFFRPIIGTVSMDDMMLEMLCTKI
SMARCA2 activ – SMARCA2 (BRM) function activators, primary screen, cell-based, luminescence, high throughput. 370,000 compounds, 1% hits. AID 652017, 2013. MG213 cells, MMTV-luciferase reporter, dexamethasone, overnight. activation, % at 9.1 µM; in the data active = activation above about 7.8%;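 note: 0% = vehicle wells and 100% = reference activator wells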
Starred values were filed as active, the others as inactive. Most compounds without a hit are left out; they make up all but 4.8% or so of the library.

How did O=C(CSc1nnc(NC(=O)c2ccccc2Cl)s1)NC1CC1 do in these assays?
DAX1 inh-1: 1.0; hcDAF-12 act: 5.6*; ssDAF12 agonist: -0.3; hgDAF-12 ag: 7.1; DAX1 inh-2: 2.0; SMARCA2 activ: 0.5

How did O=C(COC(=O)c1cc[n+]([O-])cc1)Nc1ccc(Br)cc1 do in these assays?
DAX1 inh-1: -0.8; hcDAF-12 act: 1.0; ssDAF12 agonist: -0.2; hgDAF-12 ag: -0.5; DAX1 inh-2: 0.1; SMARCA2 activ: -2.0

Results for Cc1ccc(-c2ocnc2C(=O)Nc2nc(C)cs2)cc1 ?
DAX1 inh-1: 1.6; hcDAF-12 act: 1.4; ssDAF12 agonist: 1.9*; hgDAF-12 ag: 3.7; DAX1 inh-2: 5.4*; SMARCA2 activ: 1.6

How did CCC1(c2ccc(F)cc2)NC(=O)N(CC(=O)NCc2ccc(F)cc2)C1=O (centres undefined) do in these assays?
DAX1 inh-1: 0.1; hcDAF-12 act: -0.7; ssDAF12 agonist: -1.5; hgDAF-12 ag: -2.7; DAX1 inh-2: 0.9; SMARCA2 activ: -3.8

How did Cc1cccc(NC(=O)Nc2ccc(C#N)cc2)n1 do in these assays?
DAX1 inh-1: -0.9; hcDAF-12 act: -2.9; ssDAF12 agonist: -1.9; hgDAF-12 ag: 5.9; DAX1 inh-2: -2.1; SMARCA2 activ: 3.6

Results for O=C(CCCN1C(=O)c2ccccc2C1=O)NCCCN1CCOCC1 ?
DAX1 inh-1: 0.6; hcDAF-12 act: 4.7; ssDAF12 agonist: 0.1; hgDAF-12 ag: -1.4; DAX1 inh-2: 0.3; SMARCA2 activ: -2.0

How did Cc1cn([C@@H](CCCCN)C(=O)NCCCCCCCCCCC(=O)N2CCNCC2)nn1 do in these assays?
DAX1 inh-1: 0.5; hcDAF-12 act: -1.5; ssDAF12 agonist: -0.8; hgDAF-12 ag: 1.3; DAX1 inh-2: 1.5; SMARCA2 activ: -0.1

How did [O-][n+]1cccc2c(Br)cc(Br)c(O)c21 do in these assays?
DAX1 inh-1: 0.3; hcDAF-12 act: 2.4; ssDAF12 agonist: -0.8; hgDAF-12 ag: 0.9; DAX1 inh-2: 4.5*; SMARCA2 activ: -1.5

What do the screens show for `COc1ccc(N/N=C(\C#N)C(=N)N2CCCCC2)cc1`?
DAX1 inh-1: 0.3; hcDAF-12 act: 0.8; ssDAF12 agonist: -0.8; hgDAF-12 ag: 9.7; DAX1 inh-2: 6.4*; SMARCA2 activ: 3.3

Results for CC(=O)N1N=C(c2ccc(C)cc2)CC1c1ccc2c(c1)OCO2 (centres undefined) ?
DAX1 inh-1: 1.4; hcDAF-12 act: 6.1*; ssDAF12 agonist: -0.4; hgDAF-12 ag: 9.4; DAX1 inh-2: 3.0; SMARCA2 activ: 4.4

How did O=C(CSCc1ccccc1)N=Nc1c(O)[nH]c2ccccc12 do in these assays?
DAX1 inh-1: 0.7; hcDAF-12 act: 1.9; ssDAF12 agonist: 0.0; hgDAF-12 ag: 5.7; DAX1 inh-2: -0.8; SMARCA2 activ: 1.7

What do the screens show for `O=C(NC1CCCCC1)C(CCc1ccccc1)N1CCOCC1` (centres undefined)?
DAX1 inh-1: 0.9; hcDAF-12 act: 0.0; ssDAF12 agonist: -0.4; hgDAF-12 ag: 12.0*; SMARCA2 activ: -2.6

How did O=C1C2CCCN2C(c2ccc(F)cc2)N1c1cccc(Cl)c1 (centres undefined) do in these assays?
DAX1 inh-1: 0.6; hcDAF-12 act: 6.4*; ssDAF12 agonist: -1.0; hgDAF-12 ag: 2.5; DAX1 inh-2: 2.6; SMARCA2 activ: 1.4

Results for COC1=C(Nc2ccc(C)cc2)C(=O)c2ccccc2C1=O ?
DAX1 inh-1: -0.2; hcDAF-12 act: 3.4; ssDAF12 agonist: -0.7; hgDAF-12 ag: 8.1; DAX1 inh-2: -1.1; SMARCA2 activ: 1.5

What do the screens show for `COc1ccc(CCNC(=O)C23CN(Cc4ccccc4)CC2C(c2ccc([N+](=O)[O-])cc2)=NO3)cc1` (centres undefined)?
DAX1 inh-1: -0.9; hcDAF-12 act: -0.7; ssDAF12 agonist: -1.3; hgDAF-12 ag: 2.7; DAX1 inh-2: -0.7; SMARCA2 activ: 0.8

How did c1cnc2ccc3ncccc3c2c1 do in these assays?
DAX1 inh-1: 0.8; hcDAF-12 act: 2.0; ssDAF12 agonist: -1.2; hgDAF-12 ag: 4.5; DAX1 inh-2: 5.0*; SMARCA2 activ: 3.1

What do the screens show for `FC(F)(F)c1ccccc1NC(=S)Nc1ccccc1`?
DAX1 inh-1: -0.3; hcDAF-12 act: 0.7; ssDAF12 agonist: -0.3; hgDAF-12 ag: -0.9; DAX1 inh-2: 0.6; SMARCA2 activ: -0.8

Results for Cc1nnc(SC(C)C(=O)NC2CCCCC2C)n1N (centres undefined) ?
DAX1 inh-1: -0.1; hcDAF-12 act: -2.0; ssDAF12 agonist: -0.9; hgDAF-12 ag: -1.1; DAX1 inh-2: 4.3*; SMARCA2 activ: -1.2

Results for COc1ccc(NC(=S)Nc2ccc3nccnc3c2)cc1 ?
DAX1 inh-1: 1.2; hcDAF-12 act: 2.7; ssDAF12 agonist: -0.5; hgDAF-12 ag: 10.6*; DAX1 inh-2: -0.2; SMARCA2 activ: -0.8

What do the screens show for `COc1cc2c(cc1OC)C(C)=NC1(CCCCC1)C2`?
DAX1 inh-1: 0.2; hcDAF-12 act: -1.8; ssDAF12 agonist: -1.9; hgDAF-12 ag: -0.5; DAX1 inh-2: 4.6*; SMARCA2 activ: -1.2

What do the screens show for `CC(O)CCc1nc2ccc(C(=O)O)cc2[nH]1` (centres undefined)?
DAX1 inh-1: -0.6; hcDAF-12 act: 0.9; ssDAF12 agonist: -1.6; hgDAF-12 ag: 1.3; DAX1 inh-2: 0.3; SMARCA2 activ: -3.9

What do the screens show for `CCOC(=O)COc1c(Br)cc(/C=C2\SC(=O)N(CC(=O)N3CCCC3)C2=O)cc1OC`?
DAX1 inh-1: -0.6; hcDAF-12 act: 0.7; ssDAF12 agonist: -1.2; hgDAF-12 ag: -1.0; DAX1 inh-2: 4.7*; SMARCA2 activ: -1.4

Results for O=C(Nc1nc2ccccc2[nH]1)c1ccccc1[N+](=O)[O-] ?
DAX1 inh-1: 0.9; hcDAF-12 act: 1.3; ssDAF12 agonist: -0.7; hgDAF-12 ag: 7.9; DAX1 inh-2: 3.1; SMARCA2 activ: 3.9

Results for CC1CCC/C(=N\NS(=O)(=O)c2ccccc2)C1 (centres undefined) ?
DAX1 inh-1: 0.3; hcDAF-12 act: -0.7; ssDAF12 agonist: -1.7; hgDAF-12 ag: 1.0; DAX1 inh-2: 0.2; SMARCA2 activ: -1.8

How did O=C(O)c1[nH]c2ccccc2c1C=NCc1ccccc1Cl do in these assays?
DAX1 inh-1: 0.5; hcDAF-12 act: 2.4; ssDAF12 agonist: -0.5; hgDAF-12 ag: -1.0; DAX1 inh-2: 4.9*; SMARCA2 activ: -0.9
